Structures can show the parent of a compound that is named as a salt. ± gives the standard deviation of the averaged measurements.
What follows are compounds tested on E. coli TESEC Mtb Alr (assay: growth (OD600 after 10 h); higher = more growth (less inhibition)). Settings: arabinose 1000000 nM; compound 0.1 mM; raw OD600 reference: median of DMSO wells 0.193, cell-free background 0.041.
Experimental: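 TESEC Mtb Alr E. coli, or the Alr+ wild-type control, in 384-well plates with Prestwick library compounds at 0.1 mM and 1% DMSO, across arabinose induction levels of 1E3 to 1E7 nM. Growth is read as OD600 after 10 h at 37 °C in triplicate biological replicates.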

Point of comparison: `NC1CCN(c2nc3c(cc2F)c(=O)c(C(=O)O)cn3-c2ccc(F)cc2F)C1` (stereo not given) [Tosufloxacin hydrochloride], growth 0.0452 ± 0.0008. Against it:
- N=c1nc(N2CCCCC2)cc(N)n1O [Minoxidil] — higher, 0.166 ± 0.0034
- CC(=O)NC[C@H]1CN(c2ccc(N3CCOCC3)c(F)c2)C(=O)O1 [Linezolid] — lower, 0.0402 ± 0.00055
- CC(O)(P(=O)(O)O)P(=O)(O)O [Etidronic acid, disodium salt] — higher, 0.184 ± 0.0041
- COc1ccc2cc([C@@H](C)C(=O)O)ccc2c1 [(R) -Naproxen sodium salt] — higher, 0.183 ± 0.0045
- O=C(NCCNCC(O)COc1ccc(O)cc1)N1CCOCC1 (stereo not given) [Xamoterol hemifumarate] — higher, 0.19 ± 0.0053
- Cc1cc2cc3c(C)cc(=O)oc3c(C)c2o1 [Trioxsalen] — higher, 0.161 ± 0.0053
- CCCCC(=O)O[C@H]1CC[C@H]2[C@@H]3CCc4cc(O)ccc4[C@H]3CC[C@]12C [Estradiol Valerate] — higher, 0.221 ± 0.021
- CCCc1ncc(C[n+]2ccccc2C)c(N)n1 [Amprolium hydrochloride] — higher, 0.18 ± 0.0063
- COC1=C(OC)C(=O)C(CCCCCCCCCCO)=C(C)C1=O [Idebenone] — lower, 0.04233 ± 0.0004
- CC(N/C(=N\C#N)Nc1ccncc1)C(C)(C)C (stereo not given) [Pinacidil] — higher, 0.137 ± 0.0036
- C[C@H]1C[C@H]2[C@@H]3CCC4=CC(=O)C=C[C@]4(C)[C@@]3(F)[C@@H](O)C[C@]2(C)[C@@]1(O)C(=O)CO [Betamethasone] — higher, 0.134 ± 0.0038
- Fc1ccc(C(c2ccc(F)cc2)N2CCN(C/C=C/c3ccccc3)CC2)cc1 [Flunarizine dihydrochloride] — higher, 0.0591 ± 0.0018
- CCC(NC(C)C)C(O)c1ccc(O)c(O)c1 (stereo not given) [Isoetharine mesylate salt] — higher, 0.18 ± 0.0035
- C[C@H]1O[C@@H](O[C@H]2[C@@H](O)C[C@H](O[C@H]3[C@@H](O)C[C@H](O[C@H]4CC[C@@]5(C)[C@H](CC[C@@H]6[C@@H]5C[C@@H](O)[C@]5(C)[C@@H](C7=CC(=O)OC7)CC[C@]65O)C4)O[C@@H]3C)O[C@@H]2C)C[C@H](O)[C@@H]1O [Digoxin] — higher, 0.176 ± 0.0061
- CC(C)(O/N=C(\C(=O)N[C@@H]1C(=O)N2C(C(=O)[O-])=C(C[n+]3ccccc3)CS[C@H]12)c1csc(N)n1)C(=O)O [Ceftazidime pentahydrate] — higher, 0.0575 ± 0.00086
- Cc1cccc(C)c1NC(=O)C(C)N (stereo not given) [Tocainide hydrochloride] — higher, 0.1844 ± 0.0016
- CCCCNc1cc(C(=O)O)cc(S(N)(=O)=O)c1Oc1ccccc1 [Bumetanide] — higher, 0.159 ± 0.0062
- CCCSc1ccc2[nH]c(NC(=O)OC)nc2c1 [Albendazole] — higher, 0.1462 ± 0.00096
- O=c1[nH]cc(F)c(=O)[nH]1 [5-fluorouracil] — higher, 0.0827 ± 0.0053
- CCN(CC)CCOC(=O)C(c1ccccc1)c1ccccc1 [Adiphenine hydrochloride] — higher, 0.14 ± 0.0034
- CCCCc1cc2ccccc2c(OCCN(C)C)n1 [Dimethisoquin hydrochloride] — higher, 0.0689 ± 0.0025
- Nc1ccc(S(=O)(=O)Nc2nccs2)cc1 [Sulfathiazole] — higher, 0.125 ± 0.0031
- Nc1c2c(nc3ccccc13)CCCC2 [Tacrine hydrochloride] — higher, 0.149 ± 0.014
- O=C(O)c1cc(/N=N/c2ccc(S(=O)(=O)Nc3ccccn3)cc2)ccc1O [Sulfasalazine] — higher, 0.169 ± 0.011
- Oc1c(Cl)cc(Cl)c(Cl)c1Cc1c(O)c(Cl)cc(Cl)c1Cl [Hexachlorophene] — lower, 0.04387 ± 5.8e-05
- CC(C)(C)NC(=O)[C@@H]1C[C@@H]2CCCC[C@@H]2CN1C[C@@H](O)[C@H](Cc1ccccc1)NC(=O)[C@H](CC(N)=O)NC(=O)c1ccc2ccccc2n1 [Saquinavir mesylate] — higher, 0.051 ± 0.0027
- CN1CCN(C2=Nc3cc(Cl)ccc3Nc3ccccc32)CC1 [Clozapine] — higher, 0.1 ± 0.0026
- COc1ccc(C2CNC(=O)C2)cc1OC1CCCC1 (stereo not given) [Rolipram] — higher, 0.198 ± 0.012
- C[C@H](Cc1cc2c(c(C(N)=O)c1)N(CCCO)CC2)NCCOc1ccccc1OCC(F)(F)F [Silodosin] — higher, 0.158 ± 0.015
- COCCCOc1ccnc(C[S+]([O-])c2nc3ccccc3[nH]2)c1C (stereo not given) [Rabeprazole Sodium salt] — higher, 0.0782 ± 0.0026
- O=C(O)c1cccnc1Nc1cccc(C(F)(F)F)c1 [Niflumic acid] — higher, 0.06687 ± 0.00065
- C[C@]12CC[C@@H]3c4ccc(O)cc4C[C@@H](CCCCCCCCC[S+]([O-])CCCC(F)(F)C(F)(F)F)[C@H]3[C@@H]1CC[C@@H]2O (stereo not given in full) [Fulvestrant] — higher, 0.179 ± 0.012
- CC(C)(C)NCC(O)COc1cccc2c1CC(O)C(O)C2 (stereo not given) [Nadolol] — higher, 0.2 ± 0.0078
- CCc1cccc(CC)c1NC(=O)CN(CC(=O)O)CC(=O)O [Etifenin] — higher, 0.192 ± 0.011
- CCC(=O)[C@@]1(C)[C@H](C)C[C@H]2[C@@H]3CCC4=CC(=O)C=C[C@]4(C)[C@H]3[C@@H](O)C[C@@]21C [Rimexolone] — higher, 0.148 ± 0.0067
- Cc1cn([C@H]2C[C@H](N=[N+]=[N-])[C@@H](CO)O2)c(=O)[nH]c1=O [Zidovudine, AZT] — higher, 0.0604 ± 0.0022
- O=C(CCCCCCC(=O)Nc1ccccc1)NO [Vorinostat] — higher, 0.153 ± 0.0023
- CN/C(=N\CCSCc1nc[nH]c1C)NC#N [Cimetidine] — higher, 0.179 ± 0.00087
- O=C(N[C@H](CO)[C@H](O)c1ccc([N+](=O)[O-])cc1)C(Cl)Cl [Chloramphenicol] — lower, 0.03907 ± 0.00015
